# Compound activity as filed in PubChem.
# APE1 inh: APE1 (human) endonuclease inhibition | 350,000 compounds, 0.35% hits | Potency, µM (top dose mostly 65.8 µM), actives largely listed as inhibitors | AID 2517 | recombinant APE1, TAMRA/BHQ-2 abasic DNA cleavage fluorescence; further: nearly all actives have a fitted effect of over 55% in size
# Target sequence (P27695 whole entry, looked up): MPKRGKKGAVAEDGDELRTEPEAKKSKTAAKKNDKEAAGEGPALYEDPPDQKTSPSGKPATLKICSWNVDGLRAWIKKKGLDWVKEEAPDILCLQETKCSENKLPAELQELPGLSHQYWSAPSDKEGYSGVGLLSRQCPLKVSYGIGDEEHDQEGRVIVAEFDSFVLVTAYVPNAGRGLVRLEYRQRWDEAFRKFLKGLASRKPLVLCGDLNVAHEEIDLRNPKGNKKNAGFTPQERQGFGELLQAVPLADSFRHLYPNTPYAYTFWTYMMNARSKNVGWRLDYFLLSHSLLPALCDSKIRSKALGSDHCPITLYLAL
#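 Kinetic fluorescence read (525 ex/598 em nm, three reads 60 s apart) of AP-site incision; signal = third minus first read. Enzyme 0.75 nM, dual-labelled THF duplex 50 nM, compound preincubation 15 min RT.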
# PI5P4Ka inh: blocks human PI5P4K alpha kinase activity; PI5P4Kalpha enzyme, ADP-Glo luminescence, 60 min; stronger effect = lower value; P48426; max response, %; AID 652105; 330,000 compounds, 1.2% hits; active means max response of -50% or lower; inconclusive means between -30% and -50%; inactive means -30% or higher; further: value at the top dose of about 77 µM
#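 Luminescence from ADP-Glo served as readout of PI5P4Kalpha activity in a qHTS format. Reaction: enzyme, substrate, compound, ATP at 5 microM final, 60 min at RT.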
# BLM helicase inh: inhibitors of human Bloom syndrome helicase BLM. P54132. recombinant BLM DNA unwinding, fluorescence dequenching. Potency, µM (top dose mostly 56.1 µM), actives largely listed as inhibitors. 350,000 compounds, 0.2% hits. AID 2528; further: nearly all actives have a fitted effect of over 35% in size
# FEN1 inhibitor: inhibitors of human flap endonuclease 1; Recombinant FEN1 flap cleavage, fluorescence, 15 min; 390,000 compounds, 0.35% hits; Potency, µM (doses to about 114 µM), most hits filed as inhibitors; AID 588795; further: nearly all actives have a fitted effect of over 65% in size
# Target sequence (P39748 whole entry, looked up): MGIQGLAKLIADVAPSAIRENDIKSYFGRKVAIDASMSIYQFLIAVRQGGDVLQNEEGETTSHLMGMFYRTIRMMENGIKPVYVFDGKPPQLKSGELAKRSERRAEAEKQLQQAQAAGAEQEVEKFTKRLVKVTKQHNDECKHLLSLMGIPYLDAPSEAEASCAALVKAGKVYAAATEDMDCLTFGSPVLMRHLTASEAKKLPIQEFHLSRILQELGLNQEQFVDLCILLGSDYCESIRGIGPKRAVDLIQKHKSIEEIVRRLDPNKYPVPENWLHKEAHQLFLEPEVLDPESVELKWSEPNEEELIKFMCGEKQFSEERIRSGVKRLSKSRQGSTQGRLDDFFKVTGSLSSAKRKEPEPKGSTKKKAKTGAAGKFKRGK
#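 Enzyme 10 nM, 15 min RT preincubation with compound; start with substrate 50 nM final; reads at 0 and 15 min; qHTS titration, four-parameter Hill fit.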
# RECQ1 inh: blocks DNA unwinding by human RECQ1; RECQ1 DNA unwinding, red fluorescence kinetic read; Potency, µM (series often up to 57.3 µM), usual class: inhibitors; 240,000 compounds, 0.54% hits; AID 2549; further: nearly all actives have a fitted effect of over 30% in size
#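 RECQ1T1 50 nM; forked duplex (20 bp + 30-nt ss tails) 200 nM, ATP 2 mM final; pH 8.0, 2 mM MgCl2, 2.5 ug/ml poly(dI-dC); 15 min compound preincubation; discontinuous kinetic read over 2 h at RT.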
# GCN5L2 inh: GCN5L2 (KAT2A) acetyltransferase inhibition | 390,000 compounds, 0.21% hits | Q92830 | GCN5L2 HAT assay, ThioGlo1 CoA-SH fluorescence | Potency, µM (top dose mostly 58.9 µM), usual class: inhibitors
#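 Enzyme at 20nM final was mixed with library compounds for 15 min at room temperature. Peptide H3(1-25) at 75uM, acetyl-CoA at 70uM and ThioGlo1 at 50uM were then added. Plates were read immediately and after 20 min (Ex340nm/Em540nm).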
# A number is an active result; i = inactive; ? = inconclusive; nt = not tested or not shown; ! = repeats disagree; [ ] = remark or other dose. Shown are actives, neighbours in structure and some others; about 1.5% of the full set was active somewhere. Unless noted, the call rests on the fitted dose curve; in most records, active means well fitted curve in the direction sought with a large enough effect; inconclusive means small, poorly fitted or top-dose-only effect, or another doubt; inactive means no such curve, though single readings can be large; an effect the other way counts as inactive or inconclusive.
SMILES,APE1 inh,PI5P4Ka inh,BLM helicase inh,FEN1 inhibitor,RECQ1 inh,GCN5L2 inh
COc1ccc(NC(=O)CSc2nc(-c3ccco3)cc(C(F)(F)F)n2)cc1OC,nt,nt,i,i,nt,i
Cc1cc(C(=O)COC(=O)c2ccncc2)c(C)n1Cc1ccco1,i,i,i,i,i,i
CC(C)NC(=O)CC(=O)N/N=C/c1cccs1,i,i,18µM,i,i,i
Cc1ccc(C(=O)O)cc1N=Cc1cc(Br)cc(Br)c1O,i,-56,i,i,i,i
COc1cccc2c(C)nc(Nc3nc(CSc4nnc(C)s4)cc(=O)[nH]3)nc12,i,i,i,50µM,i,i
CN(C)CCN1C(=O)c2cccc3cc([N+](=O)[O-])cc(c23)C1=O,nt,i,nt,20µM,nt,nt
O=c1c(O)c(-c2ccc(O)cc2)oc2cc(O)cc(O)c12,?,-73,i,?,i,i
CN(Cc1cnc2nc(N)nc(N)c2n1)c1ccc(C(=O)N[C@@H](CCC(=O)O)C(=O)O)cc1,?,-68!,i,?,i,?
COC(=O)c1ccccc1,i,nt,nt,nt,i,nt
CC(=O)NCCNc1nc(NC(C)C)nc2cc(-c3ccccc3)sc12,nt,i,nt,nt,nt,nt
Nc1nc(NCc2cccc(Cl)c2)c2[nH]cnc2n1,nt,nt,nt,i,nt,nt
COc1ccc(S(=O)(=O)Oc2ccc3ccccc3c2)cc1,i,i,i,i,i,i
COc1cc(NS(=O)(=O)c2ccc(NC(=S)NC(=O)/C=C/c3ccc(OC)c(OC)c3)cc2)ncn1,?,i,i,45µM,i,i
CSc1ncc(CN2CCN(C3CCCCC3)C(CCO)C2)cn1 (stereo not drawn),i,i,i,i,i,14µM
COc1ccc(-c2cc(COc3ccccc3)on2)cc1,i,i,i,i,i,i
C=CCOc1ccc(C=NNc2ccc(S(=O)(=O)Nc3ccccc3C(=O)O)cc2[N+](=O)[O-])cc1OC,?,-83,nt,?,nt,?
CCn1nnc2c(N3CCCC3)ncnc21,nt,nt,nt,i,nt,nt
CCCCCCCCCCC/C=C\C(C)(C)/C=C\CCCC(=O)O,i,nt,i,nt,i,7.9µM
O=C(COc1cccc(F)c1)NNC(=O)c1cccc(-n2cccc2)c1,i,-63,nt,i,nt,?
COC(=O)c1cccc(C(=O)Nc2ccc(F)cc2)n1,i,nt,i,i,i,15.8µM
O=c1cc(-c2ccc(O)cc2)oc2cc(O)cc(O)c12,25µM!,?,i,?,i,i
O=C(O)[C@H]1O[C@@H](Oc2ccc3ccc(=O)oc3c2)[C@H](O)[C@@H](O)[C@@H]1O,i,nt,i,nt,i,i
Cc1cccc(NC(=O)c2cnn3c2NC(=C2CC2)C=C3C(F)F)n1,i,nt,nt,nt,nt,nt
CC(C)=NNc1cnnc2ccc([N+](=O)[O-])cc12,nt,-68.9,nt,nt,nt,nt
CCOc1cc(/C=C2/C(=N)N3N=C(C)SC3=NC2=O)ccc1OS(=O)(=O)c1ccc(C)cc1,i,i,i,i,nt,i
SMILES,APE1 inh,PI5P4Ka inh,BLM helicase inh,FEN1 inhibitor,RECQ1 inh,GCN5L2 inh
Cc1cc(S(=O)(=O)C(CNC(=O)c2ccc(OC(C)C)cc2)c2cccs2)ccc1F (stereo not drawn),nt,nt,i,i,nt,i
CCc1cc[n+](CC(=O)c2ccc(F)cc2)cc1C(=O)O,nt,nt,nt,i,nt,nt
C1CCC[C@H]2CCCN3CC[C@H](CCCCCC[C@@H]4CCCN5CC[C@H](CC1)OC45)OC23,i,nt,nt,nt,i,i
CN(CCOc1ccc(C[C@H](Nc2ccccc2C(=O)c2ccccc2)C(=O)O)cc1)c1ccccn1,i,nt,i,nt,i,31.6µM
Nc1ncnc2c1ncn2[C@@H]1O[C@H](CO)[C@H](O)[C@H]1O,i,nt,nt,nt,i,nt
Cc1cccc(NC2=Nc3ccccc3N3C2=Nc2c(c(C)nn2-c2ccccc2)C3c2ccc(O)c(O)c2)c1 (stereo not drawn),i,-92.3,i,i,i,i
CCOC(=O)c1c(NC(=O)c2nc(S(C)(=O)=O)ncc2Cl)sc(C(C)=O)c1C,nt,nt,i,i,nt,i
N#Cc1ccc2sn(-c3ccccc3)c(=O)c2c1,nt,-108.2,nt,nt,nt,nt
CN(C)c1ccc(/C=C2\C=Cc3ccccc32)c(F)c1,nt,nt,nt,i,nt,nt
O=C(NNC(=O)c1cc2cc3ccccc3nc2s1)c1ccc(F)cc1,6.31µM,i,i,i,i,i
CCCCCCCCCCCCCCCC[n+]1ccc(C(N)=O)cc1,i,i,i,?,i,i
COc1ccccc1CC(=O)Nc1nc(-c2ccc(F)c(F)c2)cs1,i,i,i,i,nt,i
O=c1oc2c(-c3ccc([N+](=O)[O-])cc3)cc(O)cc2s1,i,-58.7,i,i,i,?
N[C@@H](C(=O)O)c1ccc(O)c(C(=O)O)c1,?,nt,i,50µM,i,i[0.501 µM]
O=C(O)c1ccc(N2C(=O)CC(N3C(=O)/C(=C/c4ccc(Cl)cc4)SC3=S)C2=O)cc1 (stereo not drawn),i,-63.6,i,i,i,?
O=C(Nc1ccc(Cl)cn1)c1cnn2c1NC(=C1CC1)C=C2C(F)F,nt,nt,nt,i,nt,nt
Cc1ccc(/C(N)=N/OC(=O)Cc2cccs2)cc1,i,i,i,i,i,i
O=C(C[n+]1c(Cl)ccc2ccccc21)c1ccc2ccccc2c1,nt,nt,nt,i,nt,nt
Cc1oc(-c2ccc(Cl)cc2)cc1-c1nn2c(-c3ccco3)nnc2s1,?,nt,i,nt,31.6µM,i
Cc1ccc(CNc2ncc(N3CCCCC3)cn2)cc1,i,nt,nt,nt,nt,nt
Brc1cccc[n+]1CCCC[n+]1ccccc1Br,nt,nt,nt,79.4µM,nt,nt
CC(C)(C)n1ncc2c(=O)n(Cc3ccc(Cl)c(SC(F)(F)F)c3)cnc21,i,nt,nt,i,nt,nt
Cc1ccc(S(=O)(=O)Oc2ccc(N=Nc3ccc(-c4ccc(N=Nc5c(O)ccc6cc(S(=O)(=O)O)cc(S(=O)(=O)O)c56)c(C)c4)cc3C)cc2)cc1,35.5µM,nt,nt,nt,25.1µM,nt
COc1ccc(-c2oc3ccccc3c(=O)c2O)cc1,i,nt,i,nt,i,i
N#CC(=C(/N)Sc1ccccc1N)/C(C#N)=C(\N)Sc1ccccc1N,i,nt,nt,nt,i,?
SMILES,APE1 inh,PI5P4Ka inh,BLM helicase inh,FEN1 inhibitor,RECQ1 inh,GCN5L2 inh
COc1cc2c(NC3CCN(C)CC3)nc(N3CCCN(C)CC3)nc2cc1OCCCCCN,nt,nt,nt,8.91µM,nt,nt
CCC(=O)NC(c1ccc(C)cc1)c1cc([N+](=O)[O-])c2cccnc2c1O (stereo not drawn),i,i,i,i,i,i
O=C(C[C@@H]1C/C=C\C[C@H](Cc2ccc(F)cc2)C(=O)OC[C@@H](Cc2c[nH]c3ccccc23)NC1=O)NCCO,11.9µM,i,nt,i,nt,i
CN(C)c1ccc(/C=C/c2ccnc3ccc(-c4ccccc4)cc23)cc1,nt,nt,nt,i,nt,nt
C=CCc1cccc(C=NNC(=O)CN2CCN(Cc3ccccc3)CC2)c1O,nt,nt,nt,nt,nt,i
COc1ccc(-n2nc(C(=O)NCC(=O)NC(C)C)c3ccccc3c2=O)cc1Cl,i,i,i,i,nt,7.08µM
